# The whole screen tested about 360,000 compounds, of which about 1,800 (0.5%) were called active.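 How the source made its calls: active means interference check ratio from 0.5 to 1.5 plus GFP to RFP signal ratio inhibition reaching or exceeding a fixed threshold (cut at about 30% in these data, passing the limit was not always enough); inactive means the rest.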 This excerpt belongs to a sample that is enriched for actives.
# Assay: gst-4 reporter inhibition in live C. elegans – whole organism, uHTS, GFP/RFP fluorescence ratio, strain VP596, SKN-1 inhibitor project, primary screen (AID 624304)
# Conditions: C. elegans VP596 Pgst-4::GFP/RFP ratio, acrylamide-induced, 24 h; at 21.8 µM; active compounds read high
row,Compound,inhibition
1,CCCc1cc(C(=O)Nc2ccc(Cl)cn2)cs1,35% (active)
2,CCNc1nc(NC(C)C)nc(N2CC(=O)N(CC(=O)OCC)C2=N)n1,3.01% (inactive)
3,Cc1nccn1-c1ccc(NC(=O)[C@H]2O[C@@H](n3ccc(=O)[nH]c3=O)[C@H](O)[C@@H]2O)cc1,1.64% (inactive)
4,CN1CCN(C(=O)c2ccc(NC(=O)c3ccc(Br)o3)cc2)CC1,-9.6% (inactive)
5,CCOC(=O)c1cccc(NC(=O)C2CCN(c3ncnc4c3nc3n4CCCCC3)CC2)c1,-10.7% (inactive)
6,Cn1nc(C(C)(C)C)c([N+](=O)[O-])c1C(N)=O,11.7% (inactive)
7,CCC(C(=O)NCc1ccccc1)n1c(Cc2cc(F)cc(F)c2)nc2ccccc21 (configuration not stated),-5.9% (inactive)
8,CC[n+]1c(C)n(-c2ccccc2)c2ccc(NC(C)=O)cc21,-12.4% (inactive)
9,CCn1c(SCc2cc(=O)n3ccsc3n2)nc2ccccc21,13.5% (inactive)
10,CC(O)c1nc2c(c(=O)n(C)c(=O)n2C)n1C (configuration not stated),1.19% (inactive)
11,CCc1ccc2c(c1)C1(NN=C(c3ccccc3)S1)C(=O)N2 (configuration not stated),4.61% (inactive)
12,COc1ccc2c(c1)c1ncn(Cc3ccccn3)c(=O)c1n2C,-9.72% (inactive)
13,O=C(NC(=S)Nc1ccc(Cl)c(C(=O)O)c1)c1cncc(Br)c1,-0.232% (inactive)
14,Cc1c(C(=O)NCCN2C(=O)S/C(=C\c3cccs3)C2=O)cccc1[N+](=O)[O-],9.81% (inactive)
15,CCc1nc2c(OCC(=O)C(C)(C)C)cccn2c1N(C)C(=O)c1ccccc1F,15.8% (inactive)
16,CCCc1cc(=O)n2[nH]c(SCc3ccccc3)nc2n1,11.9% (inactive)
17,c1csc(-c2nc(-c3ccncc3)no2)c1,47.4% (active)
18,CC(Oc1ccc(Cl)cc1)C(=O)Nc1ncccn1 (configuration not stated),11.8% (inactive)
19,Fc1ccc(-c2csc(-c3ccc(C4SCCS4)cc3)n2)cc1F,-2.79% (inactive)
20,COc1cccc(-c2cc3nc(NCc4ccccc4OC)n(C)c(=O)c3s2)c1,-2.32% (inactive)
21,CC1CCN(C(=O)Cn2nnnc2CN2CCOCC2)CC1,-17.8% (inactive)
22,CCc1ccc(OCC(=O)OCC(=O)c2c(N)n(C)c(=O)n(C)c2=O)cc1,-10% (inactive)
23,CCC1CCCCN1C(=O)CSc1nc2c(c(=O)n(C)c(=O)n2C)n1C (configuration not stated),10.5% (inactive)
24,CCCn1c(N)c(C(=O)CSc2nnc3n2CCCCC3)c(=O)[nH]c1=O,9.24% (inactive)
25,O=C(NC(=S)Nc1cccc2c(O)cccc12)c1cccc(Br)c1,41.4% (active)
26,O=C(NCc1cccnc1)c1nc(-c2cccs2)no1,7.29% (inactive)
27,Cc1ccc(-c2ccnc3nc(Sc4ncc(C(F)(F)F)cc4Cl)nn23)cc1,41.4% (active)

# Reference: PubChem BioAssay AID624304 (Sanford-Burnham Center for Chemical Genomics, 2012)
